About 2,000 (36%) of roughly 5,500 compounds were called active. About 18% were inconclusive and are not listed. No stated cut-off is given here; in the data, active means normalized growth mostly below about 0.91 (no sharp cut-off); inconclusive means no clear call, values can overlap the other calls; inactive means mostly above about 0.92. Some of the results follow.
Assay: chemical genetic growth profiling, strain panel (AID 1159580);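 further: tested at 20 µM; growth read once vehicle control cultures reached saturation at 30 °C; 1 = growth at the plate median or of vehicle wells; lower values mean less growth of the strain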
Conditions: growth OD

Measured: normalized growth

C[C@]12C=CC(=O)C=C1CCC1C2[C@@H](O)C[C@@]2(C)C1CC[C@]2(O)C(=O)CO (stereo not given in full)
inactive: S. cerevisiae deletion strains, locus YJR075W, strain HOC1, hits give low values 0.993 | S. cerevisiae deletion strains, locus YKL009W, strain mrt4, hits give low values 0.976 | S. cerevisiae deletion strains, locus YKL068W, hits give low values 0.991 | S. cerevisiae deletion strains, locus YKL085W, strain MDH1 (second series), hits give low values 0.98 | S. cerevisiae deletion strains, locus YKL085W, strain MDH1, hits give low values 0.98 | S. cerevisiae deletion strains, locus YKL160W, strain elf1, hits give low values 0.981 | S. cerevisiae deletion strains, locus YKL190W, strain CNB1, hits give low values 0.996 | S. cerevisiae deletion strains, locus YKR001C, strain vps1, hits give low values 0.991 | S. cerevisiae deletion strains, locus YKR026C, strain gcn3, hits give low values 0.997 | S. cerevisiae deletion strains, locus YKR091W, strain srl3, hits give low values 0.999 | S. cerevisiae deletion strains, locus YLL001W, strain dnm1, hits give low values 0.978 | S. cerevisiae deletion strains, locus YLL026W, hits give low values 0.995 | S. cerevisiae deletion strains, locus YLL041C, strain sdh2, hits give low values 0.989 | S. cerevisiae deletion strains, locus YLR027C, strain aat2, hits give low values 0.995 | S. cerevisiae deletion strains, locus YLR039C, strain RIC1, hits give low values 0.974 | S. cerevisiae deletion strains, locus YLR058C, strain SHM2, hits give low values 0.994 | S. cerevisiae deletion strains, locus YLR102C, strain apc9, hits give low values 0.98 | S. cerevisiae deletion strains, locus YLR113W, strain HOG1, hits give low values 1.01 | S. cerevisiae deletion strains, locus YLR221C, strain rsa3, hits give low values 1.01 | S. cerevisiae deletion strains, locus YLR258W, strain gsy2, hits give low values 0.991 | S. cerevisiae deletion strains, locus YLR262C, strain YPT6 (second series), hits give low values 0.992 | S. cerevisiae deletion strains, locus YLR262C, strain YPT6, hits give low values 0.991 | S. cerevisiae deletion strains, locus YLR268W, strain sec22, hits give low values 0.948 | S. cerevisiae deletion strains, locus YLR320W, strain mms22, hits give low values 0.97 | S. cerevisiae deletion strains, locus YLR330W, strain CHS5, hits give low values 0.99 | S. cerevisiae deletion strains, locus YLR342W, strain FKS1 (second series), hits give low values 0.979 | S. cerevisiae deletion strains, locus YLR342W, strain FKS1, hits give low values 0.997 | S. cerevisiae deletion strains, locus YLR357W, strain rsc2, hits give low values 0.989 | S. cerevisiae deletion strains, locus YLR370C, strain arc18, hits give low values 0.988 | S. cerevisiae deletion strains, locus YLR371W, strain rom2, hits give low values 0.964 | S. cerevisiae deletion strains, locus YLR384C, strain iki3, hits give low values 0.991 | S. cerevisiae deletion strains, locus YLR418C, strain cdc73, hits give low values 0.98 | S. cerevisiae deletion strains, locus YML016C, strain PPZ1, hits give low values 0.988 | S. cerevisiae deletion strains, locus YML032C, strain rad52, hits give low values 0.972 | S. cerevisiae deletion strains, locus YML120C, strain ndi1, hits give low values 0.984 | S. cerevisiae deletion strains, locus YML124C, strain tub3, hits give low values 0.989 | S. cerevisiae deletion strains, locus YMR058W, strain fet3, hits give low values 0.996 | S. cerevisiae deletion strains, locus YMR078C, strain ctf18, hits give low values 0.974 | S. cerevisiae deletion strains, locus YMR125W, strain sto1, hits give low values 0.99 | S. cerevisiae deletion strains, locus YMR129W, hits give low values 0.993 | S. cerevisiae deletion strains, locus YMR205C, strain PFK2, hits give low values 0.998 | S. cerevisiae deletion strains, locus YMR223W, strain ubp8, hits give low values 1 | S. cerevisiae deletion strains, locus YMR231W, strain pep5, hits give low values 0.991 | S. cerevisiae deletion strains, locus YMR307W, strain GAS1, hits give low values 0.893 | S. cerevisiae deletion strains, locus YNL067W, strain RPL9B, hits give low values 1 | S. cerevisiae deletion strains, locus YNL071W, strain lat1, hits give low values 1 | S. cerevisiae deletion strains, locus YNL128W, strain TEP1, hits give low values 0.983 | S. cerevisiae deletion strains, locus YNL183C, strain NPR1, hits give low values 0.973 | S. cerevisiae deletion strains, locus YNL209W, strain ssb2, hits give low values 0.998 | S. cerevisiae deletion strains, locus YNL233W, strain BNI4, hits give low values 0.996 | S. cerevisiae deletion strains, locus YNL248C, strain rpa49, hits give low values 0.993 | S. cerevisiae deletion strains, locus YNL250W, strain rad50, hits give low values 0.967 | S. cerevisiae deletion strains, locus YNL271C, strain bni1, hits give low values 0.982 | S. cerevisiae deletion strains, locus YNL298W, strain CLA4, hits give low values 0.98 | S. cerevisiae deletion strains, locus YNL307C, strain MCK1, hits give low values 0.979 | S. cerevisiae deletion strains, locus YNL322C, strain KRE1 (second series), hits give low values 1 | S. cerevisiae deletion strains, locus YNL322C, strain KRE1, hits give low values 0.993 | S. cerevisiae deletion strains, locus YNR049C, strain mso1, hits give low values 0.995 | S. cerevisiae deletion strains, locus YNR052C, strain pop2, hits give low values 0.988 | S. cerevisiae deletion strains, locus YOL006C, strain TOP1, hits give low values 1.04 | S. cerevisiae deletion strains, locus YOL012C, strain htz1 0.96 | S. cerevisiae deletion strains, locus YOL147C, strain pex11, hits give low values 0.983 | S. cerevisiae deletion strains, locus YOR001W, strain rrp6, hits give low values 0.975 | S. cerevisiae deletion strains, locus YOR061W, strain CKA2, hits give low values 0.986 | S. cerevisiae deletion strains, locus YOR069W, strain VPS5, hits give low values 0.99 | S. cerevisiae deletion strains, locus YOR070C, strain gyp1, hits give low values 1 | S. cerevisiae deletion strains, locus YOR080W, strain dia2, hits give low values 0.997 | S. cerevisiae deletion strains, locus YOR083W, strain WHI5, hits give low values 0.973 | S. cerevisiae deletion strains, locus YOR106W, strain vam3, hits give low values 0.977 | S. cerevisiae deletion strains, locus YOR136W, strain idh2, hits give low values 0.987 | S. cerevisiae deletion strains, locus YOR144C, strain elg1, hits give low values 0.987 | S. cerevisiae deletion strains, locus YOR184W, strain ser1, hits give low values 0.978 | S. cerevisiae deletion strains, locus YOR231W, strain MKK1, hits give low values 1.01 | S. cerevisiae deletion strains, locus YOR265W, strain rbl2, hits give low values 0.996 | S. cerevisiae deletion strains, locus YOR270C, strain vph1, hits give low values 0.989 | S. cerevisiae deletion strains, locus YOR290C, strain snf2, hits give low values 0.997 | S. cerevisiae deletion strains, locus YOR316C, strain cot1, hits give low values 0.983 | S. cerevisiae deletion strains, locus YPL051W, strain arl3, hits give low values 0.995 | S. cerevisiae deletion strains, locus YPL055C, strain LGE1, hits give low values 1.01 | S. cerevisiae deletion strains, locus YPL078C, strain atp4, hits give low values 0.974 | S. cerevisiae deletion strains, locus YPL106C, strain sse1, hits give low values 1.02 | S. cerevisiae deletion strains, locus YPL240C, strain hsp82, hits give low values 1 | S. cerevisiae deletion strains, locus YPL241C, strain CIN2, hits give low values 0.993 | S. cerevisiae deletion strains, locus YPL256C, strain CLN2, hits give low values 1.02 | S. cerevisiae deletion strains, locus YPR119W, strain clb2, hits give low values 0.979 | S. cerevisiae deletion strains, locus YPR141C, strain kar3, hits give low values 0.981 | S. cerevisiae deletion strains, locus YPR163C, strain tif3, hits give low values 0.98 | S. cerevisiae deletion strains, locus YPR167C, strain met16, hits give low values 0.982 | S. cerevisiae deletion strains, strain wtn01, hits give low values 0.983 | S. cerevisiae strains, strain wild type, hits give low values 0.991
